RmlC RmlD mix: inhibitors of RmlC and RmlD coupled enzymes; RmlC/RmlD coupled enzyme inhibition, 384-well mixture HTS; AID 1532; actives 0.39% (n = 110,000); inhibition, % at 5.5 µM; in the data active = inhibition above about 30%, passing the limit was not always enough; inconclusive = no clear call, values can overlap the other calls
HIV RNase H inh: inhibitors of HIV-1 reverse transcriptase RNase H. P04585. actives 1.9% (n = 65,000). RT-RNase H RNA/DNA duplex cleavage, fluorescence. inhibition, % at 10 µM; in the data active = inhibition above about 50%
RmlCD artifact: shows fluorescent artifact in RmlC/RmlD assay, dose-response counter-screen; shares compounds with RmlC RmlD mix; RmlC/RmlD assay fluorescence artifact counter-screen; calls only; actives 96% (n = 360); call rule not given here;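 note: compound alone with no enzyme and no substrates present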
* marks the source's active call; other numbers are inactive results; ? = inconclusive; · = no result given; + = active, no number. The entries come from a sample that favours hits as a whole.

SMILES	RmlC RmlD mix	HIV RNase H inh	RmlCD artifact
CCc1c(C(=O)NNC(=S)NCCc2ccccc2)csc1C	-9	·	·
Cc1ccc(C2C=C(c3ccccc3)Nc3ncnn32)cc1 (configuration not stated)	10	·	·
COc1ccc(C2=NOC(C)(c3nnc(-c4ccc(F)cc4)o3)C2)cc1 (configuration not stated)	2	·	·
N#Cc1c(C(F)(F)F)cc(C2CC2)[nH]c1=O	40*	1	+
Cc1nc2c(c(=O)n1CCC1=CCCCC1)c1nc3ccccc3nc1n2/N=C/c1ccccc1	-5	·	+
Cc1ccc(-c2cc(-c3ccccc3)[nH]c(=S)c2C#N)cc1	0	·	·
O=C(CN1C(=O)NC2NC(=O)NC21)NC1CCCCC1 (configuration not stated)	·	-10	·
CCc1cc(=O)oc2c(CN3CCN(C)CC3)c(O)c(Cl)cc12	126*	-2	+
CC(=O)/C(CN1CCCCC1)=N\O	1	-10	·
CC1(C)Cc2c(c(N3CCOCC3)nc3sc(-c4ccc(C(=O)O)o4)c(N)c23)CO1	-1	8	·
Cc1ccccc1-n1c(=O)c(C#N)cc2c(=O)n3ccccc3nc21	123	·	·
COc1cc(-c2nnc3sc(C4CCCCC4)nn23)cc(OC)c1OC	8	-22	·
CCCOc1ccc(C(=O)c2nc3c(n2O)CCCC3)cc1	-3	4	·
COCCCNC(CC(=O)Nc1ccccc1C(=O)OC)C(=O)O (configuration not stated)	·	1	·
Cc1ccc(OCc2nn3c(-c4n[nH]c5c4CCC5)nnc3s2)cc1	·	26	·
Cc1ccccc1-n1c(SC/C(O)=C(\C#N)c2nc3ccccc3[nH]2)nnc1-c1ccncc1	8	14	·
COC(=O)c1cc2c(=O)n3ccccc3nc2n(C(C)C)c1=N	·	-26	·
CCOc1ccc(N2C(=O)CC(Sc3nccc(C)n3)C2=O)cc1 (configuration not stated)	-6	-17	·
CCOC(=O)c1c(C)c(C(=O)N(C)C2CCCCC2)c(C)n1C	6	3	·
CCC(C(=O)NC1CCCCC1)N(CC1CCCO1)C(=O)CNS(=O)(=O)c1ccc(OC)cc1 (configuration not stated)	-14	-5	·
COc1ccc(-c2cc3nc[nH]c(=O)c3s2)cc1	51*	·	+
CCCC(CCC)C(=O)Nc1c[nH]c(=O)[nH]c1=O	7	·	·
O=C(c1ccccc1[N+](=O)[O-])N1CCC(Cc2ccccc2)CC1	-6	·	·
CC(=O)Oc1ccc2c(C)cc(=O)[nH]c2c1	64*	1	+
Cc1nn(Cc2ccccc2)c(C)c1NC(=O)c1cc2nc(-c3ccco3)cc(C(F)(F)F)n2n1	-34	6	·
SMILES	RmlC RmlD mix	HIV RNase H inh	RmlCD artifact
CCc1nnc(NC(=O)Cn2c(=O)oc3ccccc32)s1	8	·	·
COc1nc(Oc2ccc(C(=O)O)cc2)nc(Oc2ccc(C(=O)O)cc2)n1	-6	·	·
COC(=O)c1c(C#N)c(N)nc2c1CCC2	67*	-6	+
CC(C)OC(=O)CC(=O)CSc1nc2c(cc1C#N)CCCC2	59*	-3	+
CCC1SC2=NC(C)=C(C(=O)OCCOC)C(c3ccc(C(=O)OC)cc3)N2C1=O (configuration not stated)	6	5	·
COC(=O)C1=C(C)N(CCCC(=O)O)C(=O)NC1c1ccccc1OS(=O)(=O)c1ccc([N+](=O)[O-])cc1 (configuration not stated)	5	·	·
COc1ccc(-c2nc(C#N)c(N3CCC(C(N)=O)CC3)o2)cc1OC	41*	·	+
Cc1oc2c(CN3CCOCC3)c(O)ccc2c(=O)c1-c1ccccc1	39*	1	+
CC1CN(C(=O)c2cc3c(=O)n4ccccc4nc3s2)CC(C)O1 (configuration not stated)	53*	-20	+
O=C(NCCN1CCOCC1)c1ccc(F)cc1	-2	·	·
Cc1cccn2c(=O)c3cc(C(=O)NC4CCCC4)c(=N)n(C4CCCC4)c3nc12	79*	-16	+
CC1=C(C#N)C(c2cccnc2)C2=C(CCCC2=O)N1 (configuration not stated)	32*	·	+
COC(=O)CSc1nc(C)c(Oc2ccccc2)c(=O)[nH]1	1	-11	·
Cc1ccc(CN2CC(C(=O)Nc3ccc4c(C)cc(=O)oc4c3)CC2=O)cc1 (configuration not stated)	30	1	+
Cc1cc(C(F)(F)F)c(C#N)c(=O)[nH]1	32*	·	+
CCOc1cc(-c2nc3c(C)cccn3c2NCC2CCCO2)ccc1O (configuration not stated)	44*	-9	+
CC(=O)NC1=NN(C(C)=O)C(c2sccc2C)S1 (configuration not stated)	-10	·	·
C=CCSc1nc2c(c(=O)[nH]c(=O)n2C)n1C/C=C(/C)Cl	-6	-16	·
CCOc1ccccc1N1CCN(c2nc3ccccc3nc2C(C#N)C(=O)OC)CC1 (configuration not stated)	8	6	·
C/C(N)=C(/C#N)C(=O)CSc1nnc(Nc2cccc(C)c2C)s1	-7	0	·
COCCCn1c(=NC(=O)c2ccncc2)c(C#N)cc2c(=O)n3cccc(C)c3nc21	104*	-9	+
